Measurements as given in PubChem BioAssay (EPA / NIEHS).
Inconclusive results are not listed. Active and inactive are the calls of the source. How the source made its calls: active means hit-call score of the fitted dose curve at least 0.9, where 1 is the maximum; inconclusive means response in the unintended direction; inactive means score below 0.9.

assay: Tanguay_ZF_120hpf_NC_legacy: (Legacy) Oregon State University Tanguay Lab 120 Hour Post-fertilization zebrafish Assay for Notochord and Tail Malformation (AID 2283656)
Procedure: Tanguay_ZF_120hpf_legacy is a whole embryo, multiplexed endpoint assay using zebrafish larvae exposed for 120 hours post fertilization on a 96-well plate.Tanguay_ZF_120hpf_NC_legacy is one of one assay component(s) measured or calculated from the Tanguay_ZF_120hpf_legacy assay. It is designed to make measurements of zebrafish development as detected with brightfield microscopy of developing zebrafish embryos.Data from the assay component Tanguay_ZF_120hpf_NC_legacy was analyzed into 1 assay endpoints. This assay endpoint, Tanguay_ZF_120hpf_NC_legacy, was analyzed in the positive analysis fitting direction relative to DMSO as the negative control and baseline of activity. Using a type of morphology reporter, gain-of-signal activity can be used to understand changes in developmentals as they relate to the whole embryo. To generalize the intended target to other relatable targets, this assay endpoint is annotated to the zebrafish development intended target family, where the subfamily is embryonic notochord morphogenesis.
Zebrafish husbandry: Tropical 5D wild-type adult zebrafish were housed in at an approximate density of 1000 per 100 gallon tank at the Sinnhuber Aquatic Research Laboratory, Oregon State University, Corvallis, OR. Each tank was kept at standard laboratory conditions of 28C on a 14-h light/10-h dark photoperiod in fish water consisting of reverse osmosis water supplemented with a commercially available salt (Instant Ocean). Spawning funnels were placed into the tanks the night prior, and embryos were collected and staged. To increase bioavailability, the chorion was enzymatically removed using pronase (63.6mg/ml, >/= 3.5U/mg, Sigma-Aldrich: P5147) at 4 hours post fertilization (hpf) using a custom automated dechorionator.Chemical exposures: Six hpf dechorionated embryos were placed 1 embryo per well in a 96-well plate prefilled with 90 ul of EM using automated embryo placement systems (AEPS). Ten microliters of each row of dilution plate 2 was added to 2 exposure plates. The final DMSO concentration used was 0.64% (vol/vol). Thirty-two embryos were also exposed to 5uM trimethyltin chloride (positive control). Plates were sealed to prevent evaporation and foil covered to reduce light exposure and kept in a 28C incubator. Embryos were statically exposed until 120 hpf. At 24 hpf, embryos were assessed for photomotor response using a custom photomotor response analysis tool (PRAT) and for developmental toxicity endpoints (MO24: mortality at 24 hpf, DP: developmental progression, SM: spontaneous movement, and NC: notochord distortion). At 120 hpf, locomotor activity was measured using Viewpoint Zebralab and assessed for 18 endpoints. Zebrafish acquisition and analysis program (ZAAP), a custom program designed to inventory, acquire, and manage zebrafish data, was used to collect developmental endpoints as either present or absent (i.e., binary responses were recorded). If mortality occurred for an embryo (at either 24 or 120 hpf), the non-mortality endpoints were not measured.

| SMILES | outcome |
| --- | --- |
| O=C1NS(=O)(=O)c2ccccc21 | inactive |
| O=C(CCCN1CCC(O)(c2ccc(Cl)cc2)CC1)c1ccc(F)cc1 | inactive |
| CCCCCCCCCCCCCCC | inactive |
| CCCCC(CC)C(=O)O (centres undefined) | inactive |
| CN(Cc1cnc2nc(N)nc(N)c2n1)c1ccc(C(=O)N[C@@H](CCC(=O)O)C(=O)O)cc1 | inactive |
| CN(C)CCOC(c1ccccc1)c1ccccc1 | inactive |
| CS(=O)(=O)c1ccc([C@@H](CC2CCCC2)C(=O)Nc2cnccn2)cc1Cl | inactive |
| CCCCC=O | inactive |
| OCC(CO)(CBr)CBr | inactive |
| N=C(N)c1ccc(OCCCCCOc2ccc(C(=N)N)cc2)cc1 | inactive |
| O=C(c1ccccc1)c1ccccc1 | inactive |
| CCCCc1oc2ccccc2c1C(=O)c1cc(I)c(OCCN(CC)CC)c(I)c1 | inactive |
| Cc1[nH]nc2c1N=C(c1ccccc1Cl)c1cc([N+](=O)[O-])ccc1N2 | inactive |
| CCC(C)c1ccccc1O (centres undefined) | inactive |
